Only some compounds are listed: those with a hit (about 3.5% of all), similar ones and a draw of the others.
FBW7 act: FBW7 E3 ligase activators, primary screen, biochemical, AlphaScreen, human. hit rate 0.13% among 650,000. AID 1259310, 2017. AlphaScreen FBW7–phospho-cyclin E peptide binding, activator screen. F-box/WD repeat-containing protein 7 (Homo sapiens), Q969H0. normalized activity (activation), % at 26.1 µM; in the data active means normalized activity above about 1.9%;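 further: purified mutant Fbw7 with reduced substrate affinity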
Target sequence (Q969H0 whole entry, looked up): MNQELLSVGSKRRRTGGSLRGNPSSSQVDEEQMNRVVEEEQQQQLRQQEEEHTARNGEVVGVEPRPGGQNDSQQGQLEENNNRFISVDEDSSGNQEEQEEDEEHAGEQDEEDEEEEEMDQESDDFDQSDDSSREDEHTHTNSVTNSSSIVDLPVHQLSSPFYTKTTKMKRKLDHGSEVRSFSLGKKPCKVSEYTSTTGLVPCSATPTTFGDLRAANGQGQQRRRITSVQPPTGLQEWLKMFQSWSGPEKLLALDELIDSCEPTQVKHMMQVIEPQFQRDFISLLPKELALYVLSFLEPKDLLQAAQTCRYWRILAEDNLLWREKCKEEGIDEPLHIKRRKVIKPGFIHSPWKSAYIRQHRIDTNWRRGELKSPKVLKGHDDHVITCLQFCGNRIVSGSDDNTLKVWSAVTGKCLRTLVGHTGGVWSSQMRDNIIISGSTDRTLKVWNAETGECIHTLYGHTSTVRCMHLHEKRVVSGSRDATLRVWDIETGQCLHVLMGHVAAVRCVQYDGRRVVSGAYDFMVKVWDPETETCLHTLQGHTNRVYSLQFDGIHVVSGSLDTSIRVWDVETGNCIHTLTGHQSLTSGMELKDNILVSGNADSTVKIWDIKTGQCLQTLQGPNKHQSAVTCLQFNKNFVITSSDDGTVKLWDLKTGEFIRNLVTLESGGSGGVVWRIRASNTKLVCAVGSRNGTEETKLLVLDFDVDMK
TEAD-YAP inh: TEAD-YAP interaction inhibition, primary screen, TEAD-YAP interaction inhibitor project, luminescence, HEK-TIYL cells; inhibition, % at 9.12 µM; TEAD-Gal4/YAP UAS-luciferase luminescence; hit rate 1.4% among 640,000; in the data active means inhibition above about 32%
GPR151 ag: activators of human GPR151, primary screen, cell-based, PathHunter beta-arrestin, luminescence; PathHunter beta-arrestin GPR151 cells; hit rate 1% among 650,000; AID 1508602, 2020; activation, % at 11.2 µM; G-protein coupled receptor 151 (Homo sapiens), Q8TDV0; in the data active means activation above about 4.9%
MITF primary: MITF inhibitors, primary screen, biochemical, AlphaScreen, human. hit rate 0.91% among 650,000. inhibition, % at 2.6 µM. AlphaScreen MITF homodimerization, bead proximity signal; in the data active means inhibition above about 50%
MITF confirm: MITF inhibitors, retest of hits, confirmation, biochemical, AlphaScreen, triplicate | shares compounds with MITF primary | AlphaScreen MITF homodimerization, biotin/His-MITF beads | inhibition, % at 2.6 µM | hit rate 16% among 4,700 | AID 1259372, 2018;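 active means inhibition above a cutoff derived from the DMSO control wells, cut at about 28% in these data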;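 further: inhibitors lower the bead chemiluminescence by keeping MITF from dimerizing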
AlphaScreen intf2: AlphaScreen optical interference compounds, counter-screen for MITF inhibitor project, biochemical, triplicate; shares compounds with MITF primary; LysRS AlphaScreen counterscreen, signal interference; inhibition, % at 2.6 µM; hit rate 7.6% among 4,700; AID 1259376, 2018;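 active means inhibition above a cutoff derived from the DMSO control wells, cut at about 30% in these data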
Large screens that a line does not name were inactive (follow-up assays come after a bar, where shown).

c1ccc2c(CN3CCN(Cc4ccncc4)CC3)cccc2c1	MITF primary 54.6 | MITF confirm inactive | AlphaScreen intf2 inactive
COC(=O)c1nnn(CC(=O)Nc2cccc(C)c2C)c1C(=O)OC	none
O=[N+]([O-])c1cccc(CN2CCN(C3CC4CCC3C4)CC2)c1 (centres undefined)	MITF primary 57 | MITF confirm inactive | AlphaScreen intf2 inactive
CN1CCN(CCOCCOc2ccc(C(C)(C)C)cc2)CC1	MITF primary 65 | MITF confirm inactive | AlphaScreen intf2 inactive
CCCCNC(=O)c1ccc(CN(c2ccccc2)S(C)(=O)=O)cc1	MITF primary 92 | MITF confirm inactive | AlphaScreen intf2 inactive
O=C(c1ccc(F)cc1)N1CCN(Cc2ccccc2C(F)(F)F)CC1	MITF primary 64.9 | MITF confirm inactive | AlphaScreen intf2 inactive
COc1ccccc1Nc1c2c(nc3ncnn13)CCC2	none
c1cnc(N2CCC(Oc3ccc(-c4ccsc4)cc3)CC2)nc1	none
CN(CCCN1c2ccccc2CCc2ccccc21)CC(=O)c1ccc(Cl)cc1	none
Cc1ccccc1CN1CCN(Cc2ccncc2)CC1	MITF primary 60.0 | MITF confirm inactive | AlphaScreen intf2 inactive
Cc1ccc(NC(=O)C2(N(Cc3ccccc3)C(=O)Cc3nc(N)n[nH]3)CCCCC2)cc1	MITF primary 58 | MITF confirm 100 | AlphaScreen intf2 100
COCCn1c(C)cc(C(=O)CSc2nc(C)c(C)c(C)n2)c1C	none
CSc1cccc(NC(=O)C2C3C=CC4(O3)C2C(=O)N(CCCN2CCOCC2)C4C(=O)NC2CCCC(C)C2C)c1 (centres undefined)	none
COc1ccc(CN2CCN(Cc3ccc(F)cc3)CC2)cc1OCc1ccccc1	MITF primary 79 | MITF confirm inactive | AlphaScreen intf2 inactive
C/C=C/c1ccc(OCCN2CC(C)OC(C)C2)c(OC)c1 (centres undefined)	MITF primary 64.3 | MITF confirm inactive | AlphaScreen intf2 inactive
Cn1cc(CN2CCC(C(Cc3ccccc3)N(C(=O)c3ccco3)C3CC3)CC2)cn1 (centres undefined)	none
c1ccc(Oc2cccc(OCCn3cncn3)c2)cc1	MITF primary 67.2 | MITF confirm inactive | AlphaScreen intf2 inactive
N/C(=N\N=C(/N)c1ccccn1)c1ccccn1	TEAD-YAP inh 61, MITF primary 107 | MITF confirm 100 | AlphaScreen intf2 100
O=S(=O)(c1ccc2ccccc2c1)N1CCN(Cc2ccc(F)cc2)CC1	MITF primary 54 | MITF confirm inactive | AlphaScreen intf2 inactive
CC(=O)Nc1ccc(NC(=O)CSc2nnnn2-c2cccc3c2CCCC3)cc1	none
CCN1CCN(CCCCOc2ccc(C#N)cc2)CC1	MITF primary 66 | MITF confirm inactive | AlphaScreen intf2 inactive
CC(C)COC(=O)c1ccc2c(c1)C1C=CCC1C(C(=O)O)N2 (centres undefined)	none
Cn1ccc(C(=O)NCC2Cc3cc(-c4cnccn4)cc(Cl)c3O2)n1 (centres undefined)	none
CN1CCN(CCS(=O)(=O)OCC(F)(F)F)CC1	MITF primary 83.9 | MITF confirm inactive | AlphaScreen intf2 inactive
CC(=O)COC(=O)c1ccc2c(c1)C(=O)N(c1ccccc1C(F)(F)F)C2=O	none
c1ccc(COc2ccc(OCCCN3CCNCC3)cc2)cc1	TEAD-YAP inh 58.0, MITF primary 62.4 | MITF confirm inactive | AlphaScreen intf2 inactive
CC1CCN(CCCNC(=O)C2CC(=O)N(CCc3ccccc3)C2)CC1 (centres undefined)	MITF primary 107 | MITF confirm inactive | AlphaScreen intf2 inactive
NC(=O)CN(c1cccc(Cl)c1)S(=O)(=O)c1ccccc1	none
c1cncc(CN2CCN(Cc3ccncc3)CC2)c1	MITF primary 77.3 | MITF confirm inactive | AlphaScreen intf2 inactive
CC1=NN(c2ccc3cccc(O)c3n2)C(=O)C1	MITF primary 90.3 | MITF confirm 115.0 | AlphaScreen intf2 100.6
CC1(C)C2CC=C(CN3CCN(Cc4ccc5c(c4)OCO5)CC3)C1C2 (centres undefined)	MITF primary 64 | MITF confirm inactive | AlphaScreen intf2 inactive
N#Cc1ccc(NC(=O)c2cc([N+](=O)[O-])ccc2Sc2nnnn2-c2ccccc2)cc1	none
O=C1c2ccccc2C(=O)N1CC(=O)C12CC3CC(CC(C3)C1)C2	none
Fc1ccccc1N1CCN(Cc2cccnc2)CC1	none
CN(C)c1nc(-c2ccccn2)nnc1-c1ccccc1	MITF primary 102.3 | MITF confirm 106.9 | AlphaScreen intf2 100.3
CCOC(=O)c1c(-c2ccc(F)cc2)csc1NC(=O)CCN1CCN(CC)CC1	MITF primary 71 | MITF confirm inactive | AlphaScreen intf2 inactive
Cc1cccc(Cl)c1OCCOCCNC(C)(C)C	none
COCCCNCCOCCOc1c(C)cc(Cl)cc1C	MITF primary 71.5 | MITF confirm inactive | AlphaScreen intf2 inactive
O=C(CCN1CCc2ccccc2C1)c1ccc2c(c1)OCCO2	none
CCCC(C)NC(=O)c1ccc(NC(=O)CC)cc1 (centres undefined)	none
O=C(Nc1nc(CC(=O)N2CCc3ccccc3C2)cs1)C1CC1	MITF primary 59 | MITF confirm inactive | AlphaScreen intf2 inactive
CN(CCc1ccccn1)Cc1cccc(F)c1	MITF primary 73.2 | MITF confirm inactive | AlphaScreen intf2 inactive
CN(C)CCNC(=O)c1ccc(Sc2ccccc2Cl)c([N+](=O)[O-])c1	none
CC(=O)c1cccc(-c2nc(NCCN(C(C)C)C(C)C)c3ncn(-c4ccccc4)c3n2)c1	none
N#CC1=C(N)N(c2ccccc2C(F)(F)F)C2=C(C(=O)CCC2)C1c1ccccc1 (centres undefined)	none
CCN(c1ccccc1)S(=O)(=O)c1ccc(NC(=O)Nc2ccccc2)cc1	none
CC(C)OC(=O)c1c(NC(=O)c2cnn3c2NC(c2ccco2)CC3C(F)(F)F)sc2c1CCCC2 (centres undefined)	none
CCOC(=O)C1=CS/C(=C2/C(=S)C(C)(C)N(C(=O)CC(C)C)c3ccc(OCC)cc32)S1	none
Cc1ccc(Cl)c(OCCN2CCNCC2)c1	none
N#CCCn1c(=O)oc2cc([N+](=O)[O-])ccc21	none
O=C(CN1CCCCCC1)NC(c1ccccc1)c1ccccc1	MITF primary 54 | MITF confirm inactive | AlphaScreen intf2 inactive
Cc1noc(C)c1-c1nc2ncnc(NC3CCN(Cc4ccccc4)CC3)c2[nH]1	none
Cc1cccc(NC2(C(F)(F)F)N=C3SCCN3C2=O)n1 (centres undefined)	MITF primary 80 | MITF confirm inactive | AlphaScreen intf2 inactive
CC(C)c1ccc(-c2c(N3CCOCC3)c(=O)c2=O)cc1	none
CC(=O)c1cccc(-c2nc(NCc3ccccc3)c3ncn(-c4ccsc4)c3n2)c1	none
CC1CCN(C2CCN(Cc3ccc4c(c3)OCO4)CC2)CC1	MITF primary 54.5 | MITF confirm inactive | AlphaScreen intf2 inactive
N#Cc1ccccc1NC(=O)COC(=O)c1cccnc1Nc1cccc(C(F)(F)F)c1	none
COc1cc(C)ccc1OCCCCN1CCNCC1	MITF primary 63 | MITF confirm inactive | AlphaScreen intf2 inactive
Cc1cccc(Cc2nnc(CCC(=O)N3CCC(C(O)c4cccs4)CC3)o2)c1 (centres undefined)	none
CN1CCN(Cc2coc3c(Cl)cc(Cl)cc3c2=O)CC1	MITF primary 64.5 | MITF confirm inactive | AlphaScreen intf2 inactive
O=C(CC(NCc1ccccn1)C(=O)O)Nc1cccc(Cl)c1 (centres undefined)	MITF primary 112 | MITF confirm 84 | AlphaScreen intf2 100

Compound activity from PubChem BioAssay.
